The source of these data is paper PMC4336329 (PLoS ONE, 2015).

Screen size: about 310,000 compounds; about 2,200 (0.71%) showed an effect of 50% or more. The effect is printed as a negative number. This is one part of a sample in which strong results are shown more often than they occur.

human ether-à-go-go-related gene (hERG) potassium channel, sequence (Q12809 whole entry, looked up): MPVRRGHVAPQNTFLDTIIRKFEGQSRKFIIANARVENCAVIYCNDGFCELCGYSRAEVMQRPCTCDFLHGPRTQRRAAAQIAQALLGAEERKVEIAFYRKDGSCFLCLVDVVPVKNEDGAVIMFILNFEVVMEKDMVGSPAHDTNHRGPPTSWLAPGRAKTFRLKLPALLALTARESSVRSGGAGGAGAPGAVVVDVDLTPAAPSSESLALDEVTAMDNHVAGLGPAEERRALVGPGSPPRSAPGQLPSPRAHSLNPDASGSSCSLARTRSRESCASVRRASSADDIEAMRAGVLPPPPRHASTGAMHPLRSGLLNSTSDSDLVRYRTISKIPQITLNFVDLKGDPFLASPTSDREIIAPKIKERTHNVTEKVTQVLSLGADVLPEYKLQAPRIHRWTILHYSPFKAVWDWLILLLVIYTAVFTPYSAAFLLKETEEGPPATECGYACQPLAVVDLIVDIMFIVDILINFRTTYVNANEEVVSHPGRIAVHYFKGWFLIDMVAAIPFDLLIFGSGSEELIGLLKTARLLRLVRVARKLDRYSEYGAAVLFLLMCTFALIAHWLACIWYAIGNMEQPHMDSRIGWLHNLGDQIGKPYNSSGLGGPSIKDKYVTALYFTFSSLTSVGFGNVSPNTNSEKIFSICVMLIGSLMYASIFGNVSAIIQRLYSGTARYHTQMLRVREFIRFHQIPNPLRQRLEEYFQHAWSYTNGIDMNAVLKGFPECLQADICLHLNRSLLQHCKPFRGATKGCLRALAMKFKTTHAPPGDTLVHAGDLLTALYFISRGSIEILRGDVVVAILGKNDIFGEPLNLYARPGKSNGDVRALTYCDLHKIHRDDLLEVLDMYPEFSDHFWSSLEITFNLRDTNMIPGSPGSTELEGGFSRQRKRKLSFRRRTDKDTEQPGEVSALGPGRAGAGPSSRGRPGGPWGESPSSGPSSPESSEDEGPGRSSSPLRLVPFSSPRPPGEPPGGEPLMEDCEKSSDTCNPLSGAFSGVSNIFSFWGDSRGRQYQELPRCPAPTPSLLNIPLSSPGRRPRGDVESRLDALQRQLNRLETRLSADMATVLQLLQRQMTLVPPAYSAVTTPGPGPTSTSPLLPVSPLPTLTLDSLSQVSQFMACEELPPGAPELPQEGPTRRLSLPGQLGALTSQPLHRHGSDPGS

This assay has as its target human ether-à-go-go-related gene (hERG) potassium channel (human, UniProt Q12809). As to the kind of experiment: primary screen, population patch clamp on CHO cells stably expressing hERG; higher = less effect of the substance.
On to `COCC(C)n1c(C)cc(C(=O)CSc2nnnn2C2CCCC2)c1C` (stereo not shown), for which the “hERG current change (%, negative = inhibition) at 1uM” value was 5.12%. The value for `O=C(CSc1nc(C2CC2)n(-c2ccccc2)n1)NCc1ccco1` was -3.27%; that for `CN(C)Cc1ccc(-c2nc3cccc4c3n2CCNC4=O)cc1` was -0.249%. The value for `CCOC(=O)c1ccc(NC(=O)CNC(=O)c2ccccc2)cc1` was 7.06%; that for `Cc1ccc2c(CC(=O)NCC3(N4CCOCC4)CCCCC3)coc2c1C` was -5.15%; that for `COc1ccc(C(=O)c2coc3ccc(O)c(CN4CCCCC4)c23)cc1` was -61.4%. On to `O=C(NCC1CCN(Cc2ccccc2Cl)CC1)Nc1ccccc1F`, for which the “hERG current change (%, negative = inhibition) at 1uM” value is -6.32%.

In the case of `Cc1ccc(S(=O)(=O)N2CCN(c3ccccc3)CC2)cc1C(N)=O`, the “hERG current change (%, negative = inhibition) at 1uM” value is -52%. The value for `CCCCCN=Cc1c(C)[nH]n(-c2nc3ccccc3s2)c1=O` was -16.9%; that for `COCCOC(=O)C1=C(N)Oc2c(c(=O)oc3ccccc23)[C@@]12C(=O)Nc1ccccc12` was 12.1%. The value for `O=C(COc1ccccc1)N1CCN(C(=O)c2ccc([N+](=O)[O-])cc2)CC1` was -19%; that for `COc1cccc(-c2nc3n(n2)C(c2cccs2)C(C(=O)Nc2cccnc2)=C(C)N3)c1` (stereo not shown) was -51.2%. The value for `CCOc1ccc(OCC(=O)OCC(=O)N(CC(C)C)c2c(N)n(Cc3ccccc3)c(=O)[nH]c2=O)cc1` was 5.08%.

As to `COc1ccc(CC2(CO)CCN(Cc3ccc4nsnc4c3)CC2)cc1`, the “hERG current change (%, negative = inhibition) at 1uM” value is given as -4.45%. The figure for `CCN(CC)CCCNC(=O)c1c(O)c2ccccc2n(Cc2ccccc2)c1=O.Cl` is -12.3%; for `CCC(C)(C(=O)NC1CCCCC1)N(C)C(=O)c1ccccn1` (stereo not shown) it is 4.4%; for `OCCC1CN(Cc2cccn2-c2ccccn2)CCN1C1CCCC1` (stereo not shown) it is 3.68%. On to `COc1c2c(cc3c1C(CC(O)Cc1ccccc1)N(C)CC3)OCO2` (stereo not shown), for which the “hERG current change (%, negative = inhibition) at 1uM” value was -14%. The value for `O=c1[nH]c(Cn2nnc(-c3ccccc3)n2)nc2scc(-c3ccccc3)c12` was 13.1%; that for `O=C(NNC(=O)C1CCCO1)c1ccc(Br)cc1` (stereo not shown) was 8.75%. Turning to `Cc1ccc(NCc2nnc(SCc3ccc(C#N)cc3)n2Cc2ccco2)c(C)c1`, the “hERG current change (%, negative = inhibition) at 1uM” value is recorded as -54.9%. As for `O=C(Nc1ccccc1SCC1CSc2nc3ccccc3c(=O)n21)c1ccccc1` (stereo not shown), the “hERG current change (%, negative = inhibition) at 1uM” value came to -24.7%. As to `CC1CCN(CCc2nc3cc(NS(=O)(=O)c4ccc(F)cc4)ccc3n2C)CC1`, the “hERG current change (%, negative = inhibition) at 1uM” value is recorded as -54.8%. The value for `Cc1cccc(C)c1OCC(O)CN1CCN(c2ccccn2)CC1` (stereo not shown) was -1.11%; that for `CCN1C(=O)C(CC(=O)Nc2ccc(F)cc2)N(CCCN2CCN(c3ccc(F)cc3)CC2)C1=S` (stereo not shown) was 0.806%. The value for `O=C(CN1CCN(CCO)CC1)Nc1ccc(Cl)cc1C(=O)c1ccccc1` was -80.7%; that for `CCC(C)(C)n1nnnc1CN1CCC(c2nc3ccc(C)cc3[nH]2)CC1` was -25.7%. With `Cc1cccc(Nc2nc(N)nc(CN3CCN(Cc4ccc5c(c4)OCO5)CC3)n2)c1`, the “hERG current change (%, negative = inhibition) at 1uM” value is listed as -74.3%. With `CCCNC(=O)N1[C@H]2CC[C@@H]1C(C(=O)OC)=C(c1ccc3ccccc3c1)C2`, the “hERG current change (%, negative = inhibition) at 1uM” value turned out to be 4.04%.

With `NCCCC[C@H]1CN=C(N)N1CCc1cccc2ccccc12`, the “hERG current change (%, negative = inhibition) at 1uM” value is 9.97%.

Turning to `CC(C)CCN1CCN(Cc2ccc3nsnc3c2)CC1CCO` (stereo not shown), the “hERG current change (%, negative = inhibition) at 1uM” value stood at -21.3%. Turning to `Cc1nn(-c2ccccc2)c(Cl)c1/C=N/O`, the “hERG current change (%, negative = inhibition) at 1uM” value is on record as 4.67%. As to `COc1ccc(-c2c[n+]3c(n2-c2ccccc2)SCC3)cc1.[Br-]`, the “hERG current change (%, negative = inhibition) at 1uM” value is given as -6.21%. The figure for `COc1ccc(CCNC(=O)c2cc3c(=O)n4ccccc4nc3n(C3CCCCC3)c2=N)cc1OC` is -61.9%; for `Cc1cc2oc(=O)cc(CN3CCN(S(=O)(=O)/C=C/c4ccccc4)CC3)c2cc1C` it is 14.5%; for `O=C(NCCCn1ccnc1)/C(=C\c1ccccc1F)NC(=O)c1ccccc1` it is -42.5%. Take `O=C(NC1CCCN(c2ccc(C(F)(F)F)cn2)C1)c1ccnc(Cl)c1` (stereo not shown): the “hERG current change (%, negative = inhibition) at 1uM” value is reported as -9.21%. The value for `COCC1OS(=O)(=O)NC(CC(=O)SC(C)(C)C)C1C` (stereo not shown) was 9.98%; that for `COc1cc2c(cc1OC)CN(Cc1cc(=O)n3c(-c4ccccc4)csc3n1)CC2` was 14.9%; that for `COc1ccc(N2CCN(C(=O)c3ccc(F)cc3)CC2)c([N+](=O)[O-])c1` was -38.3%. The value for `O=S(=O)(NC1CCC(NS(=O)(=O)c2c(F)cccc2F)CC1)c1ccc2c(c1)OCCO2` (stereo not shown) was 10.7%. As for `CCCCCn1c(CN2CCN(Cc3ccccc3)CC2)nc2c1c(=O)n(C)c(=O)n2C`, the “hERG current change (%, negative = inhibition) at 1uM” value was -57.9%. The value for `CC1CCCCN1CCCNC(=O)c1nn(C)c2c1CSc1ccccc1-2` (stereo not shown) was -23.4%; that for `CCN1/C(=C/C=C/c2sc3ccccc3[n+]2CC)Sc2ccccc21.[I-]` was -36.8%. The figure for `O=C(Nc1ccnn1C1CCN(CCCC2CCCC2)CC1)c1ccccc1` is -60.9%; for `Cc1ccc(OCC(=O)Nc2ccc3c(c2)nc(CCN2CCC(C)CC2)n3C)cc1` it is -53.3%; for `CC(=O)Nc1ccc(S(=O)(=O)Oc2ccc(N3C(=O)C4CCCCC4C3=O)cc2)cc1` (stereo not shown) it is 15.5%. The figure for `Cc1cccn2c(=O)c3cc(C(=O)NCCN4CCOCC4)c(=N)n(CCc4ccccc4)c3nc12` is -71.8%.

`O=C(O)C1Nc2ccc(C(F)(F)F)cc2C2OCCC12` (stereo not shown): the “hERG current change (%, negative = inhibition) at 1uM” value worked out at 10.7%. The figure for `CCOc1ccc(-n2c(-c3ccc(OC)cc3)c[n+]3c2CCCCC3)cc1.[Br-]` is -39.1%; for `O=C(CCN1CCN(c2ccccc2F)CC1)Nc1ccc(F)cc1` it is 14.4%.

For `O=C(NCCCN1CCCC1)Nc1ccccc1[N+](=O)[O-]`, the “hERG current change (%, negative = inhibition) at 1uM” value turned out to be 14.8%. The figure for `COCCCNS(=O)(=O)c1ccc2c(c1)OCCO2` is 5.7%. For `CCOC(=O)Cn1c2c(c(=N)c3c1CCC3)CCC2.Cl`, the “hERG current change (%, negative = inhibition) at 1uM” value was determined as 10.2%. The figure for `CCc1ccccc1NNC(=O)c1snnc1C` is 1.7%; for `O=C(Nc1ccc2c(c1)OCO2)C1CC(=O)N(CCc2ccccc2)C1` (stereo not shown) it is 4.44%; for `CC(C)C[C@H](NC(=O)c1nc[nH]c1C(=O)N[C@@H](CC(C)C)C(=O)OCc1ccccc1)C(=O)OCc1ccccc1` it is 9.56%.

With `CC1CCCC(C)N1C(=O)COC(=O)CCC1CCCC1` (stereo not shown), the “hERG current change (%, negative = inhibition) at 1uM” value amounted to 9.29%. The value for `COC(=O)c1ccc(NC(=S)NC(=O)c2cc(-c3ccccc3)nc3ccccc23)cc1` was 9.36%; that for `CCOc1ccc(N2C(=O)c3cccnc3C2Nc2ccc(OC)cc2)cc1` (stereo not shown) was 1.01%.

In the case of `COc1ccc(CN2CCN(Cc3ccccc3)CC2)c(OC)c1`, the “hERG current change (%, negative = inhibition) at 1uM” value is -43.8%. As for `CS(=O)(=O)N1CCN(c2ccccc2NC(=O)c2ccc3c(c2)OCCO3)CC1`, the “hERG current change (%, negative = inhibition) at 1uM” value is on record as 9.09%. The value for `COc1ccc(C[C@H]2CN3C(=NC[C@H]3Cc3ccccc3)N2CCNC(=O)c2ccc(C)c(Br)c2)cc1` was -24.7%; that for `O=C(NNc1ccccc1F)c1ccccc1` was 2.87%; that for `CC(C)(C)c1ccc(/C=N/OCC(=O)NCc2ccc(F)cc2)cc1` was 11.5%. The value for `CCOc1ccccc1C(=O)NCC(=O)NC(C)c1ccc(-n2ccnc2)cc1` (stereo not shown) was -58.3%; that for `COc1ccc(N2CCN(C(=O)c3oc4ccccc4c3NC(=O)Cc3cccc(OC)c3)CC2)cc1` was 3.16%; that for `Cc1ccc(Sc2cc(NCCCO)c([N+](=O)[O-])c3nonc23)cc1` was 5.43%.

On to `CC(C)Cc1ccc(C(C)C(=N)N)cc1.Cl` (stereo not shown), for which the “hERG current change (%, negative = inhibition) at 1uM” value was 10.2%.

Consider `COc1ccc(C(=O)Nc2nnc(SCC(=O)NC3CCCC3)s2)c(OC)c1`, for which the “hERG current change (%, negative = inhibition) at 1uM” value was found to be 14.4%. The figure for `COc1cc(C(=O)NCCOc2ccccc2)cc(OC)c1OC` is 16.3%; for `CC(C)OC(=O)c1ccc(NC(=O)c2ccco2)cc1` it is 6.19%; for `CN(C(=O)COC(=O)/C=C/c1ccc2ccccc2n1)C1CCS(=O)(=O)C1` (stereo not shown) it is 12.9%. As for `CN(CC(=O)Nc1c(Cl)cccc1Cl)C(=O)CNC(=O)c1ccco1`, the “hERG current change (%, negative = inhibition) at 1uM” value is listed as 8.71%. With `Cc1cc2oc(=O)cc(CN3CCN(Cc4ccccc4)CC3)c2cc1O`, the “hERG current change (%, negative = inhibition) at 1uM” value is listed as -12.5%. The value for `Cc1nc(Nc2ccccc2)[nH]c(=O)c1CCC(C)C` was 1.92%; that for `Oc1c(Cl)cc(Cl)cc1C=Nc1ccc2c(c1)OCCO2` was 16%. Take `COc1ccc(S(=O)(=O)N2CCN(CC(=O)Nc3cccc(F)c3)CC2)cc1`: the “hERG current change (%, negative = inhibition) at 1uM” value is given as -8.66%.

`CN1N=C(C(=O)NC2CCCc3c2cnn3-c2ccc(F)cc2F)CCC1=O` (stereo not shown): the “hERG current change (%, negative = inhibition) at 1uM” value is 6.91%. The figure for `CC(C)=CCCC(C)CN1CCC(n2nccc2NC(=O)c2ccccc2)CC1` (stereo not shown) is -52.2%; for `CC(NC(=O)c1cc(S(=O)(=O)N(C)C)ccc1Cl)c1ccc(-n2ccnc2)cc1` (stereo not shown) it is -55.3%. Turning to `COc1ncnc2c1oc1nc(CC(C)C)c3c(c12)CC(C)(C)OC3`, the “hERG current change (%, negative = inhibition) at 1uM” value is recorded as -10.6%. The figure for `CO/N=C/c1ccc(N2CCN(C(=O)c3ccc(C)cc3)CC2)c([N+](=O)[O-])c1` is -67.2%; for `CN(C)CCCn1c(SCC(=O)N2CC(=O)Nc3ccccc32)nc2ccccc2c1=O` it is 9.8%; for `CNC(=O)C1=C(C)Nc2nc3ccccc3n2C1c1ccc(F)cc1` (stereo not shown) it is 7.95%. The value for `CCN(CC(=O)Nc1ccc(NC(C)=O)cc1)C(=O)CSc1nnc(-c2ccco2)n1CC` was 16.2%. The value for `CCCCN(C)C(=O)C1CCN(CCCc2ccccc2)CC1.O=C(O)C(=O)O` was -73.6%; that for `COC(=O)c1[nH]c2ccc(Br)cc2c1NC(=O)C(C)N1CCN(C2CCCCC2)CC1` (stereo not shown) was -82.6%.
